The source of these data is PubChem BioAssay.

Structures are written as SMILES.

Test [1] has as its target Tumor necrosis factor receptor superfamily member 10B (Homo sapiens) (UniProt O14763). The experiment in a line: viability loss of caspase-8 NB7 cells with TRAIL – with/without TRAIL, luminescence panel, confirmation (AID 651596). To be noted: NB7 neuroblastoma + caspase-8, TRAIL sensitization, NB7 Caspase-8, with TRAIL, mean of runs, at 10 µM, stronger effect = higher value.
Experiment in test [2]: as above
To be noted: NB7 neuroblastoma + caspase-8, without TRAIL, NB7 Caspase-8, without TRAIL, mean of runs, at 10 µM.

Tumor necrosis factor receptor superfamily member 10B (Homo sapiens), sequence (O14763 whole entry, looked up): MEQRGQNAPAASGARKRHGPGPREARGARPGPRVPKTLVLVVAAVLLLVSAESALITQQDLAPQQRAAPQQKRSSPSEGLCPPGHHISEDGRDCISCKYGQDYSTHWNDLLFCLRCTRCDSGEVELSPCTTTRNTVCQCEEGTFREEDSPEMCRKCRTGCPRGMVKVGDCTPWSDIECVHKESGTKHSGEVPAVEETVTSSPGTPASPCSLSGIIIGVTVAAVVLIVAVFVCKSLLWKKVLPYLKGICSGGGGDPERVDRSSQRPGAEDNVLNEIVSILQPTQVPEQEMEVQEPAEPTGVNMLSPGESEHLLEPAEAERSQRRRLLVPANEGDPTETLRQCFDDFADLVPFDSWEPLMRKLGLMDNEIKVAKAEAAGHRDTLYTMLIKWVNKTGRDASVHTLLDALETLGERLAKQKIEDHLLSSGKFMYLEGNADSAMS

For the compound `Cc1ccc(-c2nnc(NC(=O)c3ccco3)o2)c(C)c1`, the activity worked out at 70.7% in test [1] and 58.6% in test [2].
Taken in the same sequence, the figures for `CCc1ccc(-c2ccc(SCC(=O)NCC3CCCO3)nn2)cc1` (centres undefined) were 52.9% and 62.2%.
With `COc1ccccc1NC(=O)Nc1ccc2c(c1)nc(C)n2C`, the activity in test [1] came to 77%; in test [2], 73.8%.
The corresponding values for `O=C(Nc1ccc(-c2cn3ccsc3n2)cc1)C1CC1` are 75.1% and 70.2%.
Taken in the same sequence, the figures for `CCOc1ccc2nc(-c3ccccc3)[nH]c2c1` were 81.2% and 76%.
In the case of `Cc1ccc(NC2=Nc3ccccc3CS2)cc1`, the activity in test [1] turned out to be 57.4%; in test [2], 38%.
`Cc1ccc(-c2nc(N/N=C/c3ccccc3[N+](=O)[O-])c3ccccc3n2)cc1`: the activity in test [1] worked out at 90.3%; in test [2], 82.4%.
The corresponding values for `COc1ccc(CN(C(=O)CSc2nnc(-c3ccccc3C)o2)c2ccc(F)cc2)cc1` are 97.9% and 97.3%.
The corresponding values for `Cc1ccc(S(=O)(=O)N2CCCCC2)cc1NC(=O)Cn1ncc(Cl)c(Cl)c1=O` are 98.7% and 99.3%.
For the compound `Cc1ccc(C(=O)Nc2ncc3c(Cl)cccc3n2)cc1`, the activity was determined as 91.5% in test [1] and 89% in test [2].
Taken in the same sequence, the figures for `O=C1Nc2ccccc2N(C(=O)c2ccc3ccccc3c2)C1c1nc2ccccc2[nH]1` (centres undefined) were 48.1% and 43.4%.
The corresponding values for `COc1cccc(CSc2nc3ccncc3[nH]2)c1` are 87.7% and 88.4%.
Taken in the same sequence, the figures for `CCC(=O)Nc1ccc(NC(=O)c2ccco2)cc1` were 35.1% and 41.4%.
Take `CCC(C)N(CC(=O)Nc1cccc(C)c1C)C(=O)CCl` (centres undefined): the activity is 99.5% in test [1] and 99.3% in test [2].
The corresponding values for `O=C(Nc1nc2ccccc2[nH]1)c1ccccc1` are 88% and 84.5%.
Take `COc1ccccc1NC(CC(=O)c1ccccc1)C(=O)OCC(=O)c1ccc(C)c(C)c1` (centres undefined): the activity in test [1] worked out at 73.5%; in test [2] it was 66.2%.
Taken in the same sequence, the figures for `CCN(CC)CCn1c2c(c(SCC(=O)Nc3nc4ccc(C)cc4s3)nc1=O)CCC2` were 28% and 21.6%.
